Measured values from PubChem BioAssay (NCATS).
Results filed as inconclusive are left out. The source made the active and inactive calls. Calls come from the whole dose curve; as a rule, active = well fitted curve in the direction sought with a large enough effect; inconclusive = small, poorly fitted or top-dose-only effect, or another doubt; inactive = no such curve, though single readings can be large; an effect the other way counts as inactive or inconclusive.

Target: Rap guanine nucleotide exchange factor 3 (Homo sapiens) (UniProt O95398)
Assay: Counterscreen qHTS for antagonist of cAMP-regulated guanine nucleotide exchange factor 3 (EPAC1) (AID 1645888);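 note: fluorescence loss as bound BODIPY-GDP is released from Rap1B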
Conditions: Rap1B-BODIPY-GDP nucleotide exchange, fluorescence; series mostly up to 154 µM; activity change, negative = inhibition: at the top concentration
In short: (§1)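 Rap1B–BODIPY-GDP (250 nM) with 50 uM GDP; compounds pin-transferred to 9.74 nM–152 uM final (activator) or from 7.32 nM upwards (inhibitor). Fluorescence Ex/Em 480/540 nm read at 5 and 30 min, then after adding cAMP or buffer, at room temperature.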
Note: % of control where 0% means no effect.

Rap guanine nucleotide exchange factor 3 (Homo sapiens), sequence (O95398 whole entry, looked up): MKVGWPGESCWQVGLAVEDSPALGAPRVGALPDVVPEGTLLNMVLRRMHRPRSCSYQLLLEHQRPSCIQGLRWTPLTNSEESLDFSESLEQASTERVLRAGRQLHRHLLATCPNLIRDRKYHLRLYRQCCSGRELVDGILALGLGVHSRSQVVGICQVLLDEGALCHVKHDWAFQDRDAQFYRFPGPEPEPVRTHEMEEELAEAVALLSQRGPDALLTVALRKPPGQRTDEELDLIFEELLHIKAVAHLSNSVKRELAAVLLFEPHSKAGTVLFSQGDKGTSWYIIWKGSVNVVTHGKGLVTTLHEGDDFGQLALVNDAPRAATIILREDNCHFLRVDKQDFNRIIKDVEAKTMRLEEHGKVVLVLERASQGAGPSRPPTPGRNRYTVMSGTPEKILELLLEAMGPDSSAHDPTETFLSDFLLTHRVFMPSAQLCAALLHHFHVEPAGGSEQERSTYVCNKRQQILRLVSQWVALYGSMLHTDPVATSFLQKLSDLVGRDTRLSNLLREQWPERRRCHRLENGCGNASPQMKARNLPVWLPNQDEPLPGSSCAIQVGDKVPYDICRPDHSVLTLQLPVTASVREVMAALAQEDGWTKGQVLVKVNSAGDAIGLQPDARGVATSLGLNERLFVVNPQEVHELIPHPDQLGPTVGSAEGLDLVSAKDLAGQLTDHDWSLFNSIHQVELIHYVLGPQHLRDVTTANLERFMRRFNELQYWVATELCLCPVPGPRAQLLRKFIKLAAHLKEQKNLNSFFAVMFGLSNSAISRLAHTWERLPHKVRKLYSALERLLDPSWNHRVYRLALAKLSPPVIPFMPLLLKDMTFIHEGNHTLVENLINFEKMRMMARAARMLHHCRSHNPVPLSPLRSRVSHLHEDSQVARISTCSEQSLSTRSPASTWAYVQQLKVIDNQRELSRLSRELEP

Compound | activity change, negative = inhibition
COc1ccc(C2CC(=O)Oc3cc(C)cc(C)c32)cc1 (configuration not stated) | 16.2% (inactive)
COC(=O)C1=NN(c2ccccc2)C2(S1)SC(C(C)=O)=C(C)N2c1ccccc1 (configuration not stated) | 7.33% (inactive)
CC1CCCN(C2(O)C(=O)Nc3c(C(F)(F)F)cccc32)C1 (configuration not stated) | -14.6% [at 30.8 µM] (inactive)
O=C(O)c1ccc(NC(=O)C(c2ccccc2)c2ccccc2)cc1 | 6.3% (inactive)

Target: Rap guanine nucleotide exchange factor 3 (Homo sapiens) (UniProt O95398)
Assay: Counterscreen qHTS for agonist of cAMP-regulated guanine nucleotide exchange factor 3 (EPAC1) (AID 1645889); note: nearly all actives have a fitted effect of over 40% in size
Conditions: EPAC1 Rap1B-BODIPY-GDP exchange, fluorescence; series mostly up to 154 µM; activation: at the top concentration
In short: as §1

Compound | activation
COc1ccccc1NC(=O)Cc1ccc(-c2ccccc2)cc1 | -8.48% (inactive)
Cc1cccc(NC(=O)CC2C(=O)OCCN2Cc2ccccc2)c1 (configuration not stated) | 28.8% (inactive)
CCOc1ccc(NC2c3ccccc3C(=O)N2Cc2ccco2)cc1 (configuration not stated) | 39.4% (inactive)
